Consider 40 compounds from PubChem BioAssay (NCATS).

Structures are written as SMILES. Records with an inconclusive call do not appear. Active and inactive are the calls of the source. Calls follow the shape of the full dose curve.
% is scaled to controls: 0 for no effect and ±100 for the full control effect.

Sequence of Bile acid receptor (Homo sapiens) (Q96RI1 whole entry, looked up): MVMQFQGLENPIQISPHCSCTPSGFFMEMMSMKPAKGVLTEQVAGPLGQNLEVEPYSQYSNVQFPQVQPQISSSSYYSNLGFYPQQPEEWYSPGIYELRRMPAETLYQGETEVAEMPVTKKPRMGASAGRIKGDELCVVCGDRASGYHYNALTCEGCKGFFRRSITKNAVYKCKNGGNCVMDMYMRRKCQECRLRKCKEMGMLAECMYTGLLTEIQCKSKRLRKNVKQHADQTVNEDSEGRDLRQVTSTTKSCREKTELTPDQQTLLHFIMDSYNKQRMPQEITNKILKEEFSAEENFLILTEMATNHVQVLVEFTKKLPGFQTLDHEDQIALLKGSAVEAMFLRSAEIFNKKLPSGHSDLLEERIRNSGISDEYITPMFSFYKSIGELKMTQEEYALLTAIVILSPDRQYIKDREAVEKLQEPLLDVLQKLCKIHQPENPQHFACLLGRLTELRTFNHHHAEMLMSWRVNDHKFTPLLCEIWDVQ

The target in the test is Bile acid receptor (Homo sapiens) (UniProt Q96RI1). The test is described as follows: qHTS assay for small molecule antagonists of farnesoid X receptor signaling (AID 588526). Particulars: HEK293T FXR-UAS-bla, beta-lactamase ratio, antagonist mode; series mostly up to 76.7 µM; activity change, negative = inhibition: at the top concentration. The source says:
NIH Chemical Genomics Center [NCGC] U.S. Environmental Protection Agency [EPA] National Institutes of Environmental Health Sciences [NIEHS] National Toxicology Program [NTP] NCGC Assay Overview The farnesoid-X-receptor (FXR), a nuclear hormone receptor is highly expressed in liver, intestine, kidney and adrenal cortex. Natural ligands of FXR are the bile acids (Cholic acid, Chenodeoxy cholic acid etc). It is an important regulator of diverse metabolic pathways, including the bile acid homeostasis, lipid and glucose metabolisms. FXR regulates the expression of target genes by binding either as a monomer or as a heterodimer with RXR (retinoid X receptor). As FXR regulates a large number of target genes involved in bile acid, lipoprotein and glucose metabolisms, it is a potential pharmacological target for bile acid and lipid disorders. Thus screening environmental chemicals on FXR signaling can be used for the studies focused on metabolic syndrome, hepatic and intestinal toxicity etc.
NCGC Assay Protocol Summary Using a beta-lactamase reporter-gene under control of Farnesoid X receptor (FXR) response element, a cell-based assay [GeneBLAzer FXR-UAS-bla assay developed by Invitrogen] was used to measure FXR ligands signaling. GeneBLAzer FXR-UAS-bla HEK293T cells were used with assay medium containing 10% dialyzed FBS. The assay was performed in clear bottom black Greiner 1536-well plates. Guggulsterone were used in the screen as the positive control. Library compounds were measured for their ability to inhibit the reporter gene activity. Compounds were screened in a titration series in 1536-well format. The fluorescence intensity (405 nm excitation, 460/530 nm emission) was measured using an EnVision plate reader. Data was normalized relative to Chenodeoxycholic acid (50 uM, 100%), and DMSO only wells (basal, 0%). Concentration-response titration points for each compound were fitted to the Hill equation yielding concentrations of half-maximal inhibition (IC50) and maximal response (efficacy) values. qHTS protocol for FXR beta-lactamase assay in antagonist mode [Step] [Parameter] [Value] [Description] 1. Reagent; 5 uL; 5000 cells/well 2. Incubation; 37 C for 5-7 hrs 3. Compounds; 23 nL; 0.59 nM to 92 uM 4. Controls (Guggulsterone, FXR antagonist); 23 nL, - One column of dose response, start 200 uM, 1:2 dilutions in duplicates 5. Agonist (Stimulator); 1uL; Chenodeoxycholic acid at 100 uM and 50 uM final concentrations 6. Incubation; 37 C for 16 hrs 7. Detection reagent; 1 uL of CCF4-dye 8. Incubation; RT for 2 hrs 9. Detection; Fluorescence; Envision plate reader
Regarding `Cc1ccc(C)c(N)c1`, the “activity change, negative = inhibition” value was 4.99% (inactive).
The same measure, in the same setting: the value for `Cc1ccccc1C#N` was -9.64% (inactive).
For `c1ccc(Oc2ccccc2)cc1`, the outcome was inactive.
Regarding `Cc1cc(C)cc(N)c1`, the “activity change, negative = inhibition” value was -1.11% (inactive).
On the same count and under the same terms, the value for `C1COC1` was -3.04% (inactive); that for `Oc1c(Cl)ccc(Cl)c1Cl` was -2.81% (inactive).
With `Cc1ccccc1Br`, the “activity change, negative = inhibition” value is -7.55% (inactive).
Still for that read-out and setting: the value for `CCCCCCCCC/C=C/CC1CC(=O)OC1=O` (stereo not given) was 23% (inactive); that for `CCC(C)(C)C(=O)O` was 12.4% (inactive); that for `Cc1cccc([N+](=O)[O-])c1C(=O)O` was 5.05% (inactive).
Same read-out and setting: for `Nc1cc(Cl)c([N+](=O)[O-])cc1O` the value was 2.44% (inactive); for `CCCCN(CCO)CCCC`, -13.4% (inactive); for `CCOC(C)(C)C`, -2.24% (inactive).
Same read-out and setting: for `CCCCCCCCCCCCOCC1CO1` (stereo not given) the value was 2.13% (inactive).
For `CC(N)CN` (stereo not given), the “activity change, negative = inhibition” value is -6.65% (inactive).
As to `CSCCC=O`, the “activity change, negative = inhibition” value was -14.4% (inactive).
On to `Cc1ccc(C)cc1`, for which the “activity change, negative = inhibition” value is -4.75% (inactive).
On the same count and under the same terms, for `C=Cc1ccccc1C=C` the value was -6.84% (inactive).
For the compound `O=Cc1ccc(CO)o1`, the “activity change, negative = inhibition” value was 4.15% (inactive).
Same read-out and setting: for `O=C(O)c1ccccc1Cl` the value was -12.3% (inactive).
In the case of `CCCCC(CC)COC(=O)CCCCC(=O)OCC(CC)CCCC` (stereo not given), the result was inactive.
Consider `CCCC(C)CO` (stereo not given), for which the “activity change, negative = inhibition” value is -11.2% (inactive).
Turning to `Nc1nc(-c2ccccc2)cs1`, the “activity change, negative = inhibition” value is -19.3% (inactive).
In the case of `CN(C)CCCCl`, the “activity change, negative = inhibition” value was -2.98% (inactive).
Same read-out and setting: the value for `C=C(C)C(=O)OC` was -5.83% (inactive); that for `Cc1cc(C)cc([N+](=O)[O-])c1` was -1.53% (inactive); that for `CCCCOCCOCCOCCCC` was -4.04% (inactive).
For the compound `O=C(Cl)c1cccc([N+](=O)[O-])c1`, the “activity change, negative = inhibition” value is 2.92% (inactive).
On the same count and under the same terms, the value for `O=CNc1ccccc1` was 6.99% (inactive).
As for `NC(=S)NNC(N)=S`, the result was inactive.
As to `NC=O`, the “activity change, negative = inhibition” value was 0.758% (inactive).
Still for that read-out and setting: the value for `CCC(C)O` (stereo not given) was -0.312% (inactive).
For `Nc1cccc([N+](=O)[O-])c1`, the “activity change, negative = inhibition” value is 1.06% (inactive).
Still for that read-out and setting: for `CC(C)Cc1nccs1` the value was -12.2% (inactive).
Still for that read-out and setting: for `C=C(C)C1CC=C(C)C(OC(C)=O)C1` (stereo not given) the value was -6.25% (inactive); for `O=C(O)CCSSCCC(=O)O`, 5.43% (inactive).
On the same count and under the same terms, the value for `CCCCCCC(=O)O` was -2.46% (inactive); that for `COc1ccc(N)c(C)c1` was -2.14% (inactive); that for `C=C(C)C(=O)OCC(C)C` was 5.85% (inactive).
Take `NC(N)=S`: the “activity change, negative = inhibition” value was -12.6% (inactive).
